# Screens (PubChem BioAssay)
# LDHA block: LDHA (human) enzyme inhibition; purified LDHA, NADH/diaphorase-resazurin fluorescence; hits give low values; activity change, % (values are at about 110 or 230 µM); 480,000 tested, 0.15% active; in the data active = activity change below about -30%;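 also: plate controls were DMSO wells for no effect and wells without enzyme for full effect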
#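 LDH5 2 nM; NADH 0.06 mM, pyruvate 0.2 mM; 200 mM Tris pH 7.4, EDTA, Tween-20; 5 min RT. Detection: diaphorase 0.133 mg/mL + resazurin 37 µM, fluorescence ex540/em590 at 0 and 20 min; normalized to enzyme-free and DMSO wells.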
# D1 potentiator: human D1 dopamine receptor positive modulation; P21728; HEK293 TREx D1 cells, calcium flux, dopamine EC20 potentiation; potentiation, % at 10 µM; 360,000 tested, 0.036% active; AID 504651; in the data active = potentiation above about 30%; also: 0% is about no effect
# Target sequence (P21728 whole entry, looked up): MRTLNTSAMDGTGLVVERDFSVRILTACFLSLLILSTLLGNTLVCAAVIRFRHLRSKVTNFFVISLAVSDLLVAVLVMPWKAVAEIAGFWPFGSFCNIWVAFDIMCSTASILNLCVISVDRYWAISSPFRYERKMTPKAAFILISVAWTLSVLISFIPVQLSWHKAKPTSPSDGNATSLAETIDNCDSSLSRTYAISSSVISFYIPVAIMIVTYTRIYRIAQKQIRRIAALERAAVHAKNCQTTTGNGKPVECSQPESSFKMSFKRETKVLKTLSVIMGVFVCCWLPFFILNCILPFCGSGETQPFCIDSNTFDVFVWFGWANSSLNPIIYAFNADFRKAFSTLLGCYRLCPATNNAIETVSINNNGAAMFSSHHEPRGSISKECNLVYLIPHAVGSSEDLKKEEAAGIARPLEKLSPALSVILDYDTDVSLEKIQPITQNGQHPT
# D1 antagonist: human D1 dopamine receptor antagonism; activity change, negative = inhibition, % at 10 µM; 360,000 tested, 3.2% active; P21728; HEK293 TREx D1 cells, calcium flux, dopamine EC80; hits give low values; in the data active = activity change below about -30%; also: % is scaled to controls: 0 for no effect and ±100 for the full control effect
#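 Kinetic fluorescence of a calcium dye serves as the read-out. D1-expressing Hek293 Trex cells, induced overnight at 30 C, are exposed to compound for 180 s before an EC80 dopamine addition, then read 180 s further.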
# D1 ag: agonists of human D1 dopamine receptor; HEK293 T-REx D1 cells, calcium flux, agonist mode; 360,000 tested, 1% active; AID 504660; P21728; activation, % at 2 µM; also: 0% is about no effect
#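 Agonism was scored from calcium flux recorded over 180 s (1 read/s) after pintool compound addition, following a 10-cycle baseline. Cells were inducible force-coupled HEK293 TREx D1, plated overnight at 30 C and loaded with no-wash calcium dye.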
# TRHR PAM: allosterically enhances the human TRH receptor; 360,000 tested, 0.66% active; TRHR cells, fluo-8 calcium fluorescence, EC20 TRH enhancement; P34981; enhancement, % at 2 µM; in the data active = enhancement above about 30%; also: 0% is about no effect
#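 Enhancer read-out: after compound pinning and an initial kinetic agonist-mode read, an EC20 of TRH (10 nM final) was injected and fluo-8 calcium signal (Ex 480/Em 530) followed at 1 s/cycle for 100 cycles in TRHR-expressing cells.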
# TRHR agonist: activates the human TRH receptor; P34981; TRHR cells, calcium flux fluo-8, FDSS agonist mode; activation, % at 2 µM; 360,000 tested, 0.18% active; also: 0% is about no effect
#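 TRHR-expressing cells loaded with fluo-8 calcium dye; 23 nL library compound pin-transferred, kinetic FDSS fluorescence (Ex 480/Em 530) recorded about 180 s for agonist-induced calcium release, before a 10 nM TRH EC20 addition for potentiator mode.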
# * = called active by the depositor; x = not tested or not shown. An excerpt weighted towards active compounds, which were near 3.6% of everything screened. Rule as the data show it, unless noted: active = activation above about 30%; inactive = the rest.
SMILES,LDHA block,D1 potentiator,D1 antagonist,D1 ag,TRHR PAM,TRHR agonist
Cc1ccc(NS(=O)(=O)c2ccc(C(=O)NCc3ccccn3)cc2)cc1,-11.9,-8.4,-29.7,40.0*,-0.6,6.5
COc1cc(/C=C/c2nc3ccccc3s2)cc(OC)c1OC,1.1,x,x,x,x,x
CCc1ccccc1NC(=O)c1nn(-c2ccc(C)cc2)c(=O)c2c1c1ccccc1n2C,-1.6,-2.9,-33.3*,2.1,25.1,-0.8
Cc1ccc(CNc2oc(-c3ccccc3F)nc2C#N)cc1,-1.1,x,x,x,x,x
Cc1cc2oc(C(=O)NCC(c3ccco3)N3CCOCC3)c(C)c2cc1C (stereo not drawn),1.5,x,x,x,x,x
COc1ccc(C(=O)/C=C/c2cn(CC(O)CN(CC(C)C)CC(C)C)c3ccccc23)cc1 (stereo not drawn),-1.9,-1.4,8.2,12.5,3.9,3.0
COc1ccc(NC(=O)CSc2nnc(NC(=O)C3CC3)s2)cc1OC,-2.3,-13.3,-35.8*,0.8,14.1,0.8
O=C(NCCCN1CCN(c2ccccc2F)CC1)c1ccc2nc(Cc3ccccc3)oc2c1,-7.2,-3.9,-48.6*,25.6,0.0,0.6
O=C(NC(Nc1nc2ccc([N+](=O)[O-])cc2s1)(C(F)(F)F)C(F)(F)F)c1cccnc1,-7.2,-11.0,-34.9*,35.9*,-3.6,14.3
Cc1ccccc1C(=O)NNC(=O)/C=C\C(=O)O,-6.7,-0.8,-1.7,2.4,-9.7,-0.5
CC(NC(=O)COC(=O)c1ccc(N(C)C)cc1)c1ccccc1 (stereo not drawn),-4.5,-7.6,-70.0*,-0.3,1.8,-0.2
C=CCOc1cccc(/C=N/NC(=O)C(C)O)c1 (stereo not drawn),-1.5,x,x,x,x,x
CN1CCN(Cc2c(O)ccc3cc(-c4ccc(Cl)cc4)c(=O)oc23)CC1,-4.0,0.5,-15.3,32.3*,-2.3,2.5
CCCCN(C)CC(O)Cn1cc(/C=C/C(=O)c2ccc(OC)c(OC)c2)c2ccccc21 (stereo not drawn),8.5,-3.0,-7.5,63.1*,-5.4,22.5
Cc1nc2ccc(NC(=O)CCS(=O)(=O)c3ccc(Cl)cc3)cc2s1,5.6,-3.0,-36.4*,11.6,-1.4,0.3
COc1cc(CNCc2ccc(SC)cc2)cc(OC)c1,-30.7*,-0.8,-1.9,32.9*,2.2,0.3
Cc1ccc(NC(=O)C2CCN(S(=O)(=O)c3ccc4c(c3)CCCN4C(=O)C3CCC3)CC2)cc1,-3.8,-7.0,-48.4*,0.7,-4.4,-0.6
O=C(CCn1nnc2ccccc21)Nc1nnc(-c2ccccc2F)s1,-3.6,-4.0,-12.4,4.9,-4.2,0.3
Cc1sc2ncn(CC(=O)NCCCOC(C)C)c(=O)c2c1S(=O)(=O)N1CCN(c2ncccn2)CC1,-2.9,-13.9,-64.2*,0.6,-3.0,0.2
O=C(NCc1ccccn1)c1n[nH]c(=O)c2ccccc12,-1.9,-1.2,11.7,6.3,16.2,-0.4
COCCCn1c(Cc2csc(Nc3ccccc3)n2)nnc1SCC(N)=O,0.2,-1.2,-35.8*,1.5,-2.7,0.0
Cc1cc(/C=N/n2cnnc2)c(C)n1-c1ccc(Cl)cc1,-13.1,-7.0,-8.7,7.1,4.4,-0.1
O=C(Nc1ccc2ccccc2c1)Nc1nnc(-c2ccncc2)o1,13.2,x,x,x,x,x
CC(C)OC(=O)/C(C#N)=C/c1cn(C)c2ccccc12,-10.0,-0.2,-38.7*,0.7,-3.1,-0.2
O=C(NCc1ccc(Cl)cc1Cl)C1CC(=O)N(Cc2ccccc2)C1 (stereo not drawn),-8.1,-2.2,-31.3*,-2.3,-6.5,0.6
SMILES,LDHA block,D1 potentiator,D1 antagonist,D1 ag,TRHR PAM,TRHR agonist
Cc1ccc(OCCn2c(=O)n(C)c3ccccc32)cc1,-5.3,3.8,3.3,3.4,0.2,0.3
CCCN1CCc2c(sc(NC(=O)c3ccc(S(=O)(=O)N(C)c4ccccc4)cc3)c2C(=O)NC)C1,1.4,1.5,-0.5,63.2*,0.0,19.9
O=C(Nc1ncccc1Cl)C1COc2ccccc2O1 (stereo not drawn),1.5,-6.8,8.8,47.5*,-3.5,-0.1
O=C(Oc1ccccc1)c1cc(O)c(O)c(O)c1,-35.4*,x,x,x,x,x
Cc1c(C(=O)N2CCC(C)CC2)c(S(=O)(=O)NCCc2ccc(Cl)cc2)c(C)n1C,-10.9,x,x,x,x,x
CCOc1ccc(S(=O)(=O)N(C)c2ccc(OCC(=O)N3c4ccc(C)cc4C4CN(C)CCC43)cc2)cc1 (stereo not drawn),-0.3,-6.2,-40.5*,1.2,5.2,0.1
CC(NC(=O)c1cc2sccc2n1C)c1ccc2c(c1)OCCO2 (stereo not drawn),0.9,2.9,-6.5,5.7,1.4,0.6
Cc1nc(SCC(=O)Nc2cccc(S(=O)(=O)N3CCCC3)c2)n(C2CCCCC2)c1C,7.0,x,x,x,x,x
CC(C)n1cc(CN2CCCC(C(=O)Nc3cccc(-c4cc5ccccc5[nH]4)c3)C2)cn1 (stereo not drawn),6.0,-15.1,-30.6*,30.4*,-0.1,1.1
O=C(NC(=S)N1CCCCC1)c1cccnc1,-2.4,-7.4,-33.9*,0.0,-19.7,0.4
CCOCCCNC(=O)C1CCN(Cc2cccc(OCc3ccccc3)c2)CC1,-14.5,-3.1,-30.6*,-2.0,-7.0,0.3
Cc1ccc([N+](=O)[O-])cc1S(=O)(=O)Nc1cccc(-c2ccc(N3CCOCC3)nn2)c1,-3.1,-2.5,-3.0,2.9,-0.4,0.6
COc1ccccc1N(CC(=O)NCCSCc1ccc(C)cc1)S(=O)(=O)c1ccccc1,-5.7,0.9,-32.3*,26.3,-4.6,4.0
CC(=O)Cc1nsc(NC(=O)c2ccc(-c3cc(C(F)(F)F)ccc3Cl)o2)n1,-3.2,-3.8,-32.6*,2.3,0.4,-0.2
Cc1ccn2cc(-c3ccc(NC(=O)CCCc4ccccc4)cc3)nc2n1,2.7,x,x,x,x,x
c1ccc(-c2cnn3c(-c4ccccc4)c(-c4ccccc4)nc3n2)cc1,-2.6,-12.8,-48.4*,475.4*,23.0,173.5*
O=C1CSC(=S)N1c1cccc(Br)c1,0.1,-15.7,-82.5*,3.1,-16.4,-0.5
Cc1ccccc1OCC(=O)N/N=C/c1ccc([N+](=O)[O-])o1,2.3,-8.1,-0.1,4.9,1.1,-0.7
O=C(CSc1nnc(N2CCOCC2)n1-c1cccc(F)c1)NCC(=O)Nc1ccc(F)cc1,-7.0,x,x,x,x,x
Cc1cccc(N2CCN(C(C(=O)O)c3cn(C)c4ccc(C(=O)O)cc34)CC2)c1C (stereo not drawn),0.4,x,x,x,x,x
CCOc1ccc2c(c1)cc(C(=O)NCc1ccc(C)cc1)n2C,-1.2,x,x,x,x,x
Clc1ccc2[nH]c3c(c2c1)CNCC3,-9.6,-24.9,-47.7*,7.7,37.9*,0.7
COCc1cc(C)nc(OCC(=O)N/N=C/c2ccc(C)cc2)c1C#N,-1.7,-2.2,-57.1*,3.1,0.0,-0.5
Cc1onc(-c2ccccc2)c1C(=O)OCC(=O)Nc1ccccc1,-4.0,1.3,-11.5,5.2,14.8,0.4
O=C(CN1C(=O)/C(=C/c2ccc(C(F)(F)F)cc2)Sc2ccccc21)NCCCN1CCOCC1,-0.4,-9.3,-33.7*,16.4,7.1,4.2
Cc1ccccc1C(=O)N/N=C/c1cccc2ccccc12,-2.3,4.7,-89.1*,0.5,3.9,-0.2
NC(=O)CSc1nnc(-c2cccs2)n1-c1ccccc1,-1.8,-16.2,26.4,1.0,15.5,0.1
